Screening results (PubChem BioAssay)
The list is not random: actives were taken first. Their share in the collection is about 3.7%.
FMDV antiviral = High Throughput Screening for Foot and Mouth Disease Virus Antivirals. FMDV antiviral cell-based qHTS. Potency, µM (series often up to 57.9 µM), for the others: top-dose activity change, negative = inhibition, usual class: inhibitors. hit rate 1.2% among 410,000; calls by dose curve; tested in HEK293T cells; note: read-out not given here; nearly all actives have a fitted effect of over 45% in size
RE007 growth inh = qHTS Assay for Inhibitors of the HIV-1 protein Vpr; AID 651644, 2012; Potency, µM (highest dose often 92.2 µM), inactives show at the top dose activity change, negative = less growth, usual class: inhibitors; hit rate 0.21% among 360,000; S. pombe RE007 Vpr strain, BacTiter-Glo ATP luminescence, 24 h; active = well fitted falling curve with a large enough effect; inconclusive = small, poorly fitted or top-dose-only effect; inactive = no such curve, though single readings can be large or run the other way; note: nearly all actives have a fitted effect of over 50% in size
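Fission yeast strain RE007, carrying one chromosomally integrated HIV-1 vpr copy, was seeded at OD 0.01 in PMG+AL medium with 23 nL pinned compound. After 24 h at 30 °C and 99% humidity, viability was read by BacTiter-Glo luminescence.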
TbPYK inhibitor = qHTS of Trypanosoma Brucei Inhibitors. pyruvate kinase (Trypanosoma brucei), Q57TT1. TbPYK enzyme, Kinase-Glo Plus ATP luminescence, 45 min. Potency, µM (doses to about 76.8 µM), without a hit: top-dose activity, negative = inhibition, most hits filed as inhibitors. hit rate 0.12% among 410,000. AID 624173, 2012; note: nearly all actives have a fitted effect of over 50% in size
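Luminescence from Kinase-Glo Plus, added after a 45-minute room-temperature reaction, served as the end-point read-out. The enzyme and substrate were preincubated with compound before ADP (130 uM final) initiated turnover. Concentration-effect curves came from normalized qHTS data.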
Sm TGR inh = qHTS Assay for the Inhibitors of Schistosoma Mansoni Peroxiredoxins; Schistosoma mansoni thioredoxin glutathione reductase (TGR), Q962Y6; purified TGR, DTNB reduction, TNB absorbance 405 nm; Potency, µM (highest dose often 114 µM), without a hit: at the top dose activity change, negative = inhibition, actives largely listed as inhibitors; AID 485364, 2010; hit rate 3% among 360,000; note: nearly all actives have a fitted effect of over 60% in size
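Kinetic colorimetric format: TGR-catalysed, NADPH-driven DTNB reduction monitored via TNB absorbance. Enzyme dispensed at 20 nM; compound exposure 15 min at room temperature before reaction start.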
The depositor's hits bear a star; ? = inconclusive; . = no result given; [ ] = dose if it differs, or a comment. Unless noted, calls come from the whole dose curve; as a rule, active = well fitted curve in the direction sought with a large enough effect; inconclusive = small, poorly fitted or top-dose-only effect, or another doubt; inactive = no such curve, though single readings can be large; an effect the other way counts as inactive or inconclusive. % is set by controls: 0 for no effect and ±100 for the full control effect; potency is the fitted concentration of half-maximal effect.

SMILES | FMDV antiviral | RE007 growth inh | TbPYK inhibitor | Sm TGR inh
Cc1ccc(/C=C/C(=O)N2CCN(c3ncccn3)CC2)o1 | ? | -2% | ? | 3.2µM*
c1ccc(CCc2nnc3n2CCN(Cc2ccc4ccccc4n2)CC3)cc1 | 28% | . | . | .
O=C(Nc1ccccc1C(=O)Nc1ccccc1)c1ccccc1Br | -3% | 4% | -5% | .
C=CCn1c(CCSCc2ccccc2)n[nH]c1=S | -13% | 8% | ? | 12%
COc1ccc(S(=O)(=O)N2CCCC(C(=O)Nc3cccnc3)C2)cc1Cl (centres undefined) | 25µM* | -14% | ? | -21%
O=c1c2c3c(sc2nc2n1CCCC2)CCCC3 | 22% | 28µM* | -3% | 2%
NCCC[C@H](N)CC(=O)N[C@H]1CNC(=O)[C@H]([C@H]2C[C@H](O)N=C(N)N2)NC(=O)C(=CNC(N)=O)NC(=O)[C@H](CO)NC(=O)[C@H](CO)NC1=O | -14%[16.9 µM] | . | . | .
Clc1ccccc1Cc1noc(CN2CCN(Cc3ccccn3)CC2)n1 | 9% | -2% | 4% | 18µM*
O=C(CCl)Nc1ccc(S(=O)(=O)NC2=NCCCCC2)cc1 | 32µM* | -10% | -16% | .
Cc1ccc(C)c(N2CCN(C(=O)CN3C(=O)CSc4c3c(C)nn4-c3ccccc3)CC2)c1 | 35µM* | . | -3% | -12%
COC(=O)c1cccc(C(=O)N2CCc3c(C(=O)OC)c(OCc4ccccn4)cc(=O)n3CC2)c1 | -8% | . | . | .
Cc1[nH]c2c(F)cccc2c1CC(=O)NCCN1Cc2ccccc2OC(C)C1 (centres undefined) | 9% | . | . | .
COc1ccccc1N1C(=O)C2CC(C)=C(C)CC2C1=O (centres undefined) | . | -9% | 1% | 10%
Oc1ccc(CN2CCCc3ccccc32)c2cccnc12 | -3% | 22% | 5% | 0.1µM*
Cc1nc(N2N=C(c3ccc(Cl)cc3)CC2c2ccco2)sc1C(=O)N(C)C (centres undefined) | -1% | -7% | -4% | ?
O=C(c1ccccc1)N1CCOC12CCN(c1ncc(C(F)(F)F)cc1Cl)CC2 | 16µM* | 11% | 5% | 21%
COc1cccc(C(=O)N2CCc3c(C(=O)NC(C)c4ccco4)c(OC)cc(=O)n3CC2)c1OC (centres undefined) | 23% | . | . | .
CN(CCO)C(=O)c1cn(C2CCN(Cc3cccc4ccccc34)CC2)nn1 | -14% | . | . | .
COc1ccc(-n2ncc3c(NCc4ccco4)ncnc32)cc1 | 16% | 14% | -3% | 50µM*
CN(C)c1ccc(CNC(=O)CCC(=O)N2Cc3ccccc3Oc3ncccc32)cc1 | -10% | . | 2% | -11%
CN1C(=O)C(=Cc2ccc(N3CCOCC3)o2)C(=O)N(C)C1=O | 13% | -1% | -1% | ?
O=C(NCCc1ccccc1Cl)c1ccc2c(c1)nc1n2CCCCC1 | 25µM* | . | 1% | -7%
O=C(Oc1c(Cl)cc(Cl)c2cccnc12)c1cccc([N+](=O)[O-])c1 | ? | 8.9µM* | 8% | ?
Cc1ccc(/C=C/C(=O)N2CCN(c3ccc(F)cc3)CC2)o1 | ? | . | -24% | 50µM*
CCN(CCO)c1ccc(N=Nc2cc(C)[nH]n2)cc1 | 13µM* | 1% | -15% | -8%
SMILES | FMDV antiviral | RE007 growth inh | TbPYK inhibitor | Sm TGR inh
Clc1ccc(CNc2nc(CN3CCOCC3)nc3scc(-c4ccccc4)c23)cc1 | 14µM* | 13% | -18% | 4%
COC(=O)c1cscc1S(=O)(=O)Cc1ccccc1 | 1% | 6% | 0% | 10µM*
Cc1cc2nc(-c3ccc(SCC(=O)N4CCOCC4)nc3)[nH]c2cc1C | -18% | -6% | 2% | -1%
O=C(Nc1nc2c(s1)CCCC2=O)c1cnccn1 | 0% | 0% | -6% | 12%
CC1CC(C)CC(C)C(O)C(C#N)=CC=CCC(C2CCCC2C(=O)O)OC(=O)CC(O)C(C)C1 (centres undefined) | ? | 6.3µM* | -2% | .
Cc1ccc(-c2nnn(CC(=O)N(c3ccccc3)C(C(=O)NC3CCCC3)c3ccncc3)n2)o1 (centres undefined) | -11% | 8% | -16% | -6%
COC(=O)/C=C1/SC(=NC(=O)c2ccc(F)cc2)NC1=O | 40µM* | 2% | -2% | -24%
COc1cc2c(cc1NC(=O)CSc1nnc(Cc3cccs3)n1Cc1ccco1)oc1ccccc12 | ? | -7% | -10% | -17%
O=C1CC(N2CCC(c3nc4ccccc4[nH]3)CC2)C(=O)N1c1ccccc1F (centres undefined) | -3% | 35µM* | 4% | 32µM*
CC1CCCN(S(=O)(=O)c2cc(C(=O)NCc3ccco3)ccc2Cl)C1 (centres undefined) | 3% | 15% | 0% | .
O=c1[nH]c(=O)n(-c2cccc(Cl)c2)c(O)c1/C=N/c1ccccn1 | -14% | 17% | -9% | 79µM*
O=S(=O)(NC(=S)NC1CCCCC1)c1cccs1 | -7% | -9% | -6% | 25µM*
Cc1cccc(NC2=C(NC(=O)c3ccccc3)C(=O)c3ccccc3C2=O)c1 | 0% | -20% | 16µM* | 2.2µM*
CC1(C(=O)Nc2ccc3nc[nH]c3c2)CCN1C(=O)C/C=C/c1ccccc1 (centres undefined) | -19% | -6% | 6% | .
O=C(NC(=S)Nc1ccc(Br)c(Cl)c1)C1CC1 | 21% | 4% | 3% | 0%
CC1(C)CC(=O)C(C(C#Cc2ccccc2)C2=C(O)CC(C)(C)CC2=O)=C(O)C1 | 9% | -21% | ? | 4µM*
CC1CCCN(S(=O)(=O)c2cc(C(=O)NCCc3ccc(S(N)(=O)=O)cc3)ccc2Cl)C1 (centres undefined) | 18µM* | 8% | 1% | .
CCN(CC)C(=O)C1CCCN(c2ncnc3c2cnn3-c2cccc(C)c2)C1 (centres undefined) | 14µM* | -8% | 7% | ?
COc1ccc(C(C(=O)NC2CCCCC2)N(Cc2ccco2)C(=O)CNC(=O)c2ccco2)cc1 (centres undefined) | 12% | 0% | 2% | .
COC(=O)[C@@H]1C[C@@H](NC(=O)c2cccc3c(C)c(C)[nH]c23)CN1Cc1cccc2ccccc12 | -2% | . | . | .
CC1=CC2C(C)(C)CC(=O)C[C@]2(C)CC1COc1ccc2c(c1)CC(=O)C=C2 (some centres undefined) | 0% | . | . | .
CCc1ccccc1-n1cnc2cc(C(=O)NC3CCCCCC3)ccc21 | 9% | . | 1% | 1%
Oc1ccc2ccccc2c1CNc1ccccn1 | -4% | -24% | -6% | 2.2µM*
CCOc1cc(/C=C2\C(=O)N(CCc3ccc(OC)c(OC)c3)C(C)=C2C(=O)OC)ccc1O | 20µM* | 0% | -13% | 20µM*
